# Screens as filed in PubChem BioAssay.
# L3MBTL1 block: L3MBTL1 (human) inhibition; Q9Y468; Potency, µM (titrated, usually from 57.1 µM), for the others: at the highest dose activity, negative = inhibition, hits mostly inhibitors; hit rate 0.66% among 230,000; AlphaScreen L3MBTL1–H3K9me1 peptide binding; also: % is scaled to controls: 0 for no effect and ±100 for the full control effect; nearly all actives have a fitted effect of over 60% in size
#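 AlphaScreen assay: L3MBTL1 (50 nM final) was preincubated 30 min at room temperature with biotinylated H3(1-15)K9me1 peptide (75 nM final), then 30 min with library compounds; streptavidin donor and nickel chelate acceptor beads (10 ug/mL final) added, 30 min dark.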
# Pol kappa inh: DNA polymerase kappa (human) inhibition; Potency, µM (top dose mostly 107 µM), inactives show at the top dose activity, negative = inhibition, most hits filed as inhibitors; purified Pol kappa, fluorescent DNA synthesis assay, 10 min; AID 588579; hit rate 0.53% among 400,000; also: % is scaled to controls: 0 for no effect and ±100 for the full control effect
#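 Kinetic fluorescence screen: compound preincubated 15 min RT with 10 nM enzyme; 50 nM substrate (final) initiates; reads at 0/10 min.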
# POLH inh: blocks human DNA polymerase eta activity. Potency, µM (doses to about 114 µM), for inactives: top-dose activity change, negative = inhibition, hits mostly inhibitors. hit rate 1.2% among 390,000. recombinant Pol eta, fluorescent DNA replication assay. Q9Y253. AID 588591; also: % is scaled to controls: 0 for no effect and ±100 for the full control effect
#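 Pol eta (10 nM) was preincubated with compounds for 15 min at room temperature, after which fluorescent replication substrate (50 nM final) was added to start the reaction. Fluorescence was read kinetically at 0 and 10 min.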
# Pol beta inh: inhibitors of human DNA polymerase beta | P06746 | hit rate 1.3% among 340,000 | Potency, µM (titrated, usually from 114 µM), for the others: at the top dose activity change, negative = inhibition, usual class: inhibitors | Pol beta primer extension/strand displacement, fluorescence kinetic | AID 485314; also: % is scaled to controls: 0 for no effect and ±100 for the full control effect
#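 Human Pol beta at 10 nM; strand-displacement substrate 50 nM final. Compound exposure 15 min at room temperature before start, reaction 10 min at room temperature.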
# Pol iota inh: blocks human DNA polymerase iota activity; hit rate 1% among 390,000; Pol iota fluorescent replication assay, 10 min; Potency, µM (series often up to 115 µM), inactives show top-dose activity, negative = inhibition, usual class: inhibitors; Q9UNA4
#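 Fluorescent replication assay read twice, at 0 min and 10 min after adding 50 nM (final) substrate. Enzyme (10 nM) and compounds were first incubated 15 min at room temperature; enzyme-free buffer wells were negative controls.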
# APEX1 inh: inhibitors of human APE1 endonuclease; P27695; recombinant APE1, TAMRA/BHQ-2 abasic DNA cleavage fluorescence; Potency, µM (series often up to 65.8 µM), without a hit: at the top dose activity change, negative = inhibition, hits mostly inhibitors; hit rate 0.35% among 350,000;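 also: plate controls were vehicle for no effect and reference inhibitor for full effect; nearly all actives have a fitted effect of over 55% in size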
# Target sequence (P27695 whole entry, looked up): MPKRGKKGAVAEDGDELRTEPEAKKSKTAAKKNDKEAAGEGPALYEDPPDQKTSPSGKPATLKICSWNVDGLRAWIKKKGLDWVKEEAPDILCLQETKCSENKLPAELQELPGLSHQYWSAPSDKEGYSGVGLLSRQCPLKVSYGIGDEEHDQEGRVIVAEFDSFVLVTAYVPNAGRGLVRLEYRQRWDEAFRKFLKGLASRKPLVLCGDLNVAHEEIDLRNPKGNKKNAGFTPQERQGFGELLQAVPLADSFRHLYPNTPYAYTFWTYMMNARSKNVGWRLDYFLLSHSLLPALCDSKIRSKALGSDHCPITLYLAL
#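 Measures dequenching upon AP-site incision of a 5'-TAMRA/3'-BHQ-2 THF-containing duplex, 50 nM; human APE1 0.75 nM after 15 min room-temperature exposure to compound; kinetic three-point read at one-minute spacing.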
# * marks the source's active call; other numbers are inactive results; ? = inconclusive; . = no result given; [ ] = another dose, or the depositor's remark. A selection: hits, their analogues and other compounds. The true share with any hit is near 2.5%. Calls follow the shape of the dose curve; as a rule, active = well fitted curve in the direction sought with a large enough effect; inconclusive = small, poorly fitted or top-dose-only effect, or another doubt; inactive = no such curve, though single readings can be large; an effect the other way counts as inactive or inconclusive. Potency is read from the fitted curve at half-maximal effect.
SMILES,L3MBTL1 block,Pol kappa inh,POLH inh,Pol beta inh,Pol iota inh,APEX1 inh
CC(=O)Nc1ccc2c(c1)-c1ccc(F)cc1C2,.,-5.7%,-6.5%,.,-2.7%,.
CCOC(=O)c1ccc(NC(=O)CSCCC(=O)O)cc1,2.8%,15.3%,-5.3%,-0.9%,-15.3%,4.4%
COc1cc(C(CCN2CCCC2)c2c(OC)cc(OC)c3ccc(=O)oc23)cc(OC)c1OC (configuration not stated),.,9.6%,-14.3%,-27.9%,25.9%,-5.0%
O=[N+]([O-])c1cc(Cc2ccccc2)cc(C=Nc2ccc(N3CCOCC3)cc2)c1O,-12.9%,-19.3%,?,-0.5%,0.4%,-5.6%
Cc1sc2nc(SCC(=O)Nc3c(C)n(C)n(-c4ccccc4)c3=O)n(C)c(=O)c2c1C,-22.8%,-26.7%,?,20µM*,?,-8.3%
Oc1ccc(/C=N/NC(=S)Nc2cccnc2)cc1O,11.2µM*,?,?,?,3.55µM*,?
CC(=O)c1ccc(NC(=O)CSc2nnc(-c3ccncc3)n2-c2ccccc2)cc1,.,-10.2%[60.1 µM],-15.1%,?,?,.
CN(Cc1ccccc1)S(=O)(=O)c1ccc(Cl)c(C(=O)OCC(N)=O)c1,3.2%,-11.7%,-3.9%,8.1%,12.9%,-2.2%
COc1cccc(N2CC(C(=O)Nc3nnc(SCC(=O)NCc4ccco4)s3)CC2=O)c1 (configuration not stated),.,?,31.6µM*,?,39.8µM*,-11.7%
Cc1cccc(NC(=O)CSC2=Nc3ccccc3C3=NC(CCC(=O)NCc4ccco4)C(=O)N23)c1 (configuration not stated),.,-19.0%,-11.9%,6.9%,-3.3%,.
CCOC(=O)CSc1nc2ccc(NC(=O)COc3ccccc3C)cc2s1,.,7.9%,-15.8%,-23.3%,34.1%,.
C=CC1=C2C=C(C3CC3)N(CCN3CCOCC3)C=C2C(=O)C(C)(OC(=O)c2ccco2)C1=O (configuration not stated),.,.,.,.,.,3.3%[12.4 µM]
CC(C)c1ccc(Nc2nc(Nc3ccc(Cl)cc3)nc(N3CCOCC3)n2)cc1,.,-7.1%,.,.,-24.0%,.
Cc1ccc2nc(NCc3ccco3)c(C=NCc3ccco3)c(=O)n2c1,?,-14.2%,-5.6%,28.2µM*,1.2%,?
CC(SC1=NS(=O)(=O)c2ccccc21)C(=O)O (configuration not stated),.,-1.1%,.,.,5.3%,.
O=C(Cn1ncc2c3ccccc3n(Cc3cccc(Cl)c3)c2c1=O)N1CCCCCC1,.,-25.0%,-19.9%,25.1µM*,?,.
Cc1ccc(N2CC(C(=O)N3CCN(c4ccccn4)CC3)CC2=O)cc1 (configuration not stated),.,?,50.1µM*,.,?,.
CCC1=C(c2ccc(C)cc2)S(=O)(=O)N=C1N1CCC(C(=O)Nc2ccccc2F)CC1,.,3.6%,.,16.7%,-17.0%,.
Cc1cccc(OCc2ccc(-c3nc(C#N)c(NCCN(C)C)o3)o2)c1,.,-7.4%,.,2.5%,17.3%,.
COc1ccc(NC(=O)CN(c2ccc([N+](=O)[O-])cc2)S(=O)(=O)c2ccccc2)cc1,-3.1%,-5.4%,-16.8%,0.112µM*,5.4%,5.5%
COc1cc(Nc2c3ccccc3nc3ccccc23)cc(OC)c1OC,.,-5.7%,-7.1%,14.1µM*,?,-34.3%
CC1(C(=O)O)CCC(C(=O)NC2CCCCCC2)C1(C)C (configuration not stated),-8.8%,-2.1%,6.4%,20.1%,?,-3.3%
Fc1cccc(CSc2nc3ncc(Cl)cc3[nH]2)c1,40.7%,-9.9%,-21.9%,35.5µM*,70.8µM*,0.7%
